Activity change, negative = inhibition data for 24 compounds are collected here from PubChem BioAssay AID1259415 (National Center for Advancing Translational Sciences (NCATS), 2018).

In all, about 410,000 compounds went through this assay and about 18,000 (4.4%) were called active. About 7% were inconclusive and are not listed. Cut-off read from the data, not from the text of the source: active = activity change below about -60%; inconclusive = no clear call, values can overlap the other calls; inactive = above about -39%. Only a selection was taken, and actives are over-represented in it overall.
% is set by controls: 0 for no effect and ±100 for the full control effect.

The nature of the assay: qHTS Assay for inhibitors of the human cytomegalovirus (HCMV). To be noted: HFF cells, HCMV-luciferase reporter, 72 h; at 57.5 µM; active compounds read low. The essentials:
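Cell-based, HFFs, 1000 cells/well, 16 h 37C; cpds in DMSO + HCMV-luc, MOI 1 PFU/cell; 72 h 37C; OneGlo luminescence after 5 min RT; norm. to buffer vs Salinomycin 10uM.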
For `O=C(NCc1cccnc1)C(=O)NCC(c1cccnc1)N1CCN(c2ccccc2)CC1` (centres undefined), the activity change, negative = inhibition is 5.63% (inactive).
With `CCN(CC)c1nn2c(=O)c(C(=O)NCCc3ccccc3)cnc2s1`, the activity change, negative = inhibition is 3.6% (inactive).
The result for `O=C(c1cccc(Cl)c1)N1CCN(CCc2ccncc2)CC1` reads 14.9% (inactive).
Consider `Cc1c(C(=O)N2CCCC2)oc2c1-c1nn(CC(=O)NCc3ccc(OC(C)C)cc3)cc1CC2`, for which the activity change, negative = inhibition was -68.3% (active).
The value for `COc1ccc(CN2C(=O)CN=C2Nc2ccc(C)cc2C)cc1` was 1.11% (inactive).
With `Cc1nc2ccn(Cc3cccs3)c(=O)c2cc1C(=O)NCc1ccc(Cl)cc1`, the activity change, negative = inhibition is 0.24% (inactive).
The value for `Cc1ccc(OCC(=O)Nc2ccc(NC(=O)c3cccs3)cc2)c(C)c1` was -90.8% (active).
The value for `COc1cccc(NC(=O)c2ccc3nc(CCc4ccccc4)oc3c2)c1` was 41.2% (inactive); that for `COc1ccc(-c2csc(C(O)c3cccc(Cl)c3)n2)cn1` (centres undefined) was -37.6% (inactive); that for `Cc1ccccc1S(=O)(=O)N[C@H]1CC[C@@]23CCCN2C(=O)CCC[C@H]3[C@H]1C` was -19.4% (inactive).
The value for `Cc1cc(C)cc(-n2ccnc2SCC(=O)Nc2nc3ccccc3s2)c1` was -5.53% (inactive).
With `CN(C)Cc1c(O)ccc2c(=O)c(-c3ccccc3Cl)coc12`, the activity change, negative = inhibition is 14.6% (inactive).
The result for `Cc1cc(C)c(NC(=O)CSc2nc3nccnc3c(=O)n2CCc2c[nH]c3ccccc23)c(C)c1` reads -19.7% (inactive); that for `CSc1nsc(NC(=O)Nc2ccccc2)n1`, -76.6% (active).
The value for `Cc1ccccc1OCCC(=O)Nc1c(C)n(C)n(-c2ccccc2)c1=O` was -31.3% (inactive); that for `COc1ccc(OC)c(CCNc2nc3cnc(-c4cccc(Oc5ccccc5)c4)cc3n2C)c1` was -30.5% (inactive).
With `Cc1nn(CC(=O)Nc2ccc(C#N)cc2)c(C)c1[N+](=O)[O-]`, the activity change, negative = inhibition is -33.6% (inactive).
The result for `O=C(CSc1nnc(SCc2ccc(Cl)cc2)s1)N/N=C/c1ccccc1Cl` reads 13.9% (inactive); that for `Cc1ccccc1Nc1c([N+](=O)[O-])ccc2nonc12`, -2.44% (inactive).
As to `O=C(CSc1nnc(Cn2cnc3ccccc32)o1)c1ccccc1`, the activity change, negative = inhibition was -35.1% (inactive).
The value for `CC1=C(c2ccc(F)cc2)S(=O)(=O)N=C1N1CCC(C(=O)NCCc2ccccc2C)CC1` was -1.97% (inactive); that for `O=C(CSCc1c(Cl)cccc1Cl)NN1C(=O)c2ccccc2C1=O` was 12.2% (inactive).
The value for `COc1ccc2[nH]c3c(c2c1)CCN(C(=O)CCC1CCCC1)C3c1ccc(F)cc1` (centres undefined) was -81.8% (active).
The value for `COC(C(=O)Nc1ccc(S(=O)(=O)Nc2ccc(C)c(C)c2)cc1)c1ccccc1` (centres undefined) was -97.3% (active).
